Results filed as inconclusive are left out. A call without a number means that no potency is given here. Unmarked numbers belong to inactive results. Active and inactive are the calls of the source. Calls follow the shape of the full dose curve.
Potency is read from the fitted curve at half-maximal effect.

Sequence of Beta-2 adrenergic receptor (Homo sapiens) (P07550 whole entry, looked up): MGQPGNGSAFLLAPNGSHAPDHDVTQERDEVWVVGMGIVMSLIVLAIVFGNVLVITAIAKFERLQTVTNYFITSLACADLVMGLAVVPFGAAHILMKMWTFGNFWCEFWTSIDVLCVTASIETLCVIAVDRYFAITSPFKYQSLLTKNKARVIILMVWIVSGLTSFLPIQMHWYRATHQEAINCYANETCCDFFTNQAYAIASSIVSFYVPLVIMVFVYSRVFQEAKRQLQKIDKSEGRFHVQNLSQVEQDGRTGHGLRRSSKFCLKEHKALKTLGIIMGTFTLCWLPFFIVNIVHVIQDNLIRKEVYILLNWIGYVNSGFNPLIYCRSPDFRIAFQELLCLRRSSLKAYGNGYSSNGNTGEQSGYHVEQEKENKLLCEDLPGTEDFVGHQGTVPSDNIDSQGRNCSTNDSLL

This assay concerns the target Beta-2 adrenergic receptor (Homo sapiens) (UniProt P07550). Put plainly: Adrenergic beta2 receptor (ADRB2) small molecule antagonists, cell-based qHTS assay (AID 1963592). Also: nearly all actives have a fitted effect of over 50% in size. The settings on record: CHO-ADRB2 cells, isoproterenol-stimulated cAMP HTRF ratio, 0.5 h; series mostly up to 92.4 µM. The text has this: U.S. Tox21 Program National Center for Advancing Translational Sciences [NCATS] Division of Preclinical Innovation [DPI] U.S. Environmental Protection Agency [EPA] National Institutes of Environmental Health Sciences [NIEHS] National Toxicology Program [NTP] U.S. Food and Drug Administration [FDA] Tox21 Assay Overview: Beta adrenergic receptors (Beta-ARs) belong to the G-protein coupled receptor (GPCR) superfamily, includes three subtypes - beta1, beta2, and beta3. Beta1-AR is the predominant receptor subtype expressed in the heart, and beta2-AR is expressed in the kidney, lung, blood vessel and in the heart, and beta3 is found in the adipocytes. Beta1 and 2 ARs couple to Gs protein and elevate cyclic adenosine mono phosphate (cAMP), which activates protein kinase A and leads to the downstream signaling responsible for the physiological actions. Beta-AR agonists or antagonists are the most prescribed therapeutic agents for heart failure and asthma, and these were one of the first target receptors for the rational drug design. Tox21 10K compound library was screened using the cAMP-Gs dynamic assay (Cisbio Bioassays, Shelton, CT) to identify agonists/antagonists of the Gs-coupled human adrenergic, beta2 receptor (ADRB2) in the CHO-ADRB2 cell line (Codex BioSolutions, Inc. Gaithersburg, MD), which stably over-expresses ADRB2. The principle of cAMP-Gs dynamic assay is based on HTRF technology, which facilitates the fluorescence resonance energy transfer (FRET) between donor Europium cryptate and acceptor d2-labeled cAMP. The cAMP generated within cells competes with the red acceptor, d2-labled cAMP, for binding to the monoclonal anti-cAMP-cryptate (Europium donor). An increase in intracellular cAMP leads to the disruption of FRET signal, and the signal is inversely proportional to the cAMP concentration. Propranolol HCl (Sigma-Aldrich, St. Louis, MO) was used as a positive control in the screening.
Tox21 Assay Protocol Summary: CHO-ADRB2 cells were dispensed at 1,000/well in 4uL assay medium into white/solid 1536-well plates (Greiner Bio-One North America Inc., Monroe, NC) using a Multidrop Combi dispenser (ThermoFisher Scientific, Waltham, MA). The assay plates were incubated at 37C and 5% CO2 for an overnight (18-20hr). Then positive control and test compounds dissolved in DMSO were transferred to the assay plates at 23nL using a Pintool station (Wako, San Diego, CA). Following the compound and positive control transfer, 1uL agonist-stimulation mix containing 1nM Isoproterenol HCl, 100uM IBMX and 25uM Ro-20-1724 was added to each well of the assay plates using BioRAPTR Flying Reagent Dispenser (FRD, Beckman Coulter, Brea, CA). The assay plates were incubated at room temperature for 0.5hr. Then 2.5ul each d2-labled cAMP and anti-cAMP-cryptate solutions were added separately to each well of the assay plates using an FRD and the assay plates were incubated at room temperature for 1hr. The fluorescence signal was measured at two different wavelengths (665nm and 615nm) using an Envision plate reader (Perkin Elmer, Shelton, CT). Data were expressed as the ratio of 665 nm/615 nm.
In general terms: qHTS replaces the single test concentration by a dilution series.
On to `CCOC(=O)NC(O)C(Cl)(Cl)Cl` (stereo not given), for which the Potency result was “inactive”.

For `Clc1ccc(C2(Cn3cncn3)CC(Br)CO2)c(Cl)c1` (stereo not given), the Potency entry was “inactive”. On the same count and under the same terms, with `O=C1NC(=O)C(=O)C(=O)N1` the entry was “inactive”; with `CN1[C@@H]2CC[C@H]1CC(O)C2` (stereo not given in full), “inactive”.

Regarding `ClC(Cl)(Cl)Cl`, the Potency result was “inactive”. Regarding `Cc1cc(SCc2sc(-c3ccc(C(F)(F)F)c(F)c3)nc2C)ccc1OCC(=O)O`, the Potency entry was “inactive”. `COP(=S)(Oc1cc(Cl)c(Br)cc1Cl)c1ccccc1` (stereo not given): the Potency entry was “inactive”.

For `CCOP(=S)(Oc1ccc([N+](=O)[O-])cc1)c1ccccc1` (stereo not given), the Potency entry was “inactive”. Same read-out and setting: the same measure for `O=[N+]([O-])c1ccc(Nc2ccccc2)cc1`: “inactive”; for `CCCC[N+](=O)[O-]`: “inactive”. The same measure, in the same setting: with `CN(C)CCc1c[nH]c2ccccc12` the entry was “inactive”; with `CNNC`, “inactive”.

As for `C/C(=C\c1ccccc1)[N+](=O)[O-]`, the Potency result is “inactive”. Turning to `N#CNC#N`, the Potency result is “inactive”.

`O=[N+]([O-])c1cc(C(F)(F)F)cc([N+](=O)[O-])c1Cl`: the Potency entry was “inactive”. Same read-out and setting: the same measure for `CCCCCCCCCCCCCN1CC(C)OC(C)C1` (stereo not given): “inactive”; for `OC(c1ccc(Cl)cc1)(c1ccc(Cl)cc1)C(Cl)(Cl)Cl`: “inactive”; for `O=P(O)(O)c1ccccc1`: “inactive”. Same read-out and setting: the same measure for `O=C1CN=C(c2ccccc2)c2cc([N+](=O)[O-])ccc2N1`: “inactive”.

`N#CCCSCCC#N`: the Potency result was “inactive”.

`COc1cc(C=O)cc2c1[C@H](COC(N)=O)[C@]1(OC(C)=O)ON2C[C@H]2[C@@H]1N2C(C)=O`: the Potency result was “inactive”. Turning to `[Cl][Sn]([c]1ccccc1)([c]1ccccc1)[c]1ccccc1`, the activity change, negative = inhibition is 1.04% [at 19 µM].

Turning to `CS(=O)(=O)c1ccc(C(=O)C2C(=O)CCCC2=O)c(Cl)c1COCC(F)(F)F`, the Potency result is “inactive”.

`CCC1(CC)C(=O)N=C(O)NC1=O`: the Potency result is “inactive”. The same measure, in the same setting: with `CC(Cl)(Cl)Cl` the entry was “inactive”; with `c1cncc([C@@H]2CCCCN2)c1`, “inactive”; with `Cc1ccc(O)cc1C`, “inactive”. The same measure, in the same setting: with `C[C@@H](Oc1ccc(Cl)cc1Cl)C(=O)O` the entry was “inactive”. On to `NC(=S)C(N)=S`, for which the Potency entry was “inactive”.

`CCC(=O)c1ccc(Cl)cc1`: the Potency entry is “inactive”. With `O=C1C(Cl)C(CCl)CN1c1cccc(C(F)(F)F)c1` (stereo not given), the Potency entry was “inactive”. Same read-out and setting: the same measure for `CCC1CCC(=O)O1` (stereo not given): “inactive”; for `CN1C(=S)CN=C(c2ccccc2)c2cc(Cl)ccc21`: “inactive”; for `FC(F)OC(F)(F)C(F)Cl` (stereo not given): “inactive”. Still for that read-out and setting: with `Clc1cc(C(Cl)(Cl)Cl)cnc1Cl` the entry was “inactive”.

Regarding `CC(C1CC1)C(O)(Cn1cncn1)c1ccc(Cl)cc1` (stereo not given), the Potency result is “inactive”. Same read-out and setting: with `Cn1c(CCCC(=O)O)nc2cc(N(CCCl)CCCl)ccc21` the entry was “inactive”; with `CCC[CH2][Sn]([CH2]CCC)([CH2]CCC)[O][Sn]([CH2]CCC)([CH2]CCC)[CH2]CCC`, 1.68 µM (active); with `CCOP(=S)(OCC)SCSP(=S)(OCC)OCC`, “inactive”.

Regarding `CC[C@H](C)[C@H]1O[C@]2(C=C[C@@H]1C)C[C@@H]1C[C@@H](C/C=C(\C)[C@@H](O[C@H]3C[C@H](OC)[C@@H](O[C@H]4C[C@H](OC)[C@@H](NC)[C@H](C)O4)[C@H](C)O3)[C@@H](C)/C=C/C=C3\CO[C@@H]4[C@H](O)C(C)=C[C@@H](C(=O)O1)[C@]34O)O2`, the Potency was 43.3 µM (active).
